In PubChem BioAssay (NCI):
About 83,000 compounds went through this panel and 20% of them were active in at least one assay; those are over-represented in the sample as a whole.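 Percent growth is the endpoint: 0 to 100 indicates growth inhibition (40 means 60% inhibition), 0 means no net growth, and negative values indicate cell death.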 Unmarked numbers belong to inactive results. Active and inactive are the calls of the source. Rule for the calls: active = growth percent below 10; inactive = the rest.

Assays:
Test in all cases: NCI-60 one-dose screen, 48 h (100 = growth as untreated, 0 = no growth, -100 = all killed)
Conditions in all cases: 10 µM unless noted
[1] = test system: T-47D breast
[2] = test system: BT-549 breast
[3] = test system: MDA-MB-435 melanoma
[4] = test system: SW-620 colon
[5] = test system: MCF7 breast
[6] = test system: HCT-116 colon
[7] = test system: HCC-2998 colon
[8] = test system: KM12 colon

SMILES | growth [1] | growth [2] | growth [3] | growth [4] | growth [5] | growth [6] | growth [7] | growth [8]
Cc1nnc(-c2ccc3c(c2)nc(/C=C/c2ccccc2)n3C2CCCCC2)o1 | 52% | 81% | 83.8% | 111% | 77.1% | 64.5% | 87.7% | 85.1%
O=[N+]([O-])c1cc(NS(=O)(=O)c2ccccc2)ccc1NS(=O)(=O)c1ccccc1 | 104% | 74.9% | 123% | 84.4% | 112% | 87.1% | 99.3% | 103%
COc1ccc(C2=CC(c3cc(OC)c(OC)c(OC)c3)n3ncnc3N2)cc1 (stereo not given) | 62.9% | 4.42% (active) | -21.9% (active) | 21.5% | 15% | 0.658% (active) | 26.5% | 6% (active)
CCOC(=O)C#Cc1c(C(=O)OCC)nnn1Cc1ccc(C(F)(F)F)cc1 | 31.8% | 63.1% | 63.8% | -23.9% (active) | 1.53% (active) | 31.1% | 102% | 89.4%
Cc1ccc(C)c2c(C)c(C(=O)Nc3cccc(-n4cccn4)c3)oc12 | 7.95% [50 µM] (active) | 61.5% [50 µM] | 69.9% [50 µM] | 70.2% [50 µM] | 13.2% [50 µM] | 50.7% [50 µM] | 81.2% [50 µM] | 56.3% [50 µM]
CN(C)CCN1C(=O)c2cccc3c(/C=C/CN4C(=O)c5cccc6cccc(c56)C4=O)ccc(c23)C1=O | 97.6% | 97% | 89.3% | 11.9% | -71.6% (active) | 9.57% (active) | 36.4% | -79.4% (active)
CCN1C(=O)N(CC)C2Nn3c(s/c(=C\c4ccccc4Br)c3=O)=NC21 (stereo not given) | 62.1% | 19% | -62.1% (active) | 17.4% | 16.7% | 11.2% | 24.4% | 7.48% (active)
O=C1c2ccccc2C(=O)c2c1cc1c(c2[N+](=O)[O-])OCO1 | 4.66% (active) | 15.8% | 56.3% | 7.14% (active) | 3.53% (active) | 1.94% (active) | -46.4% (active) | 0.869% (active)
N#C/C(=C\C=C\c1ccc(-c2cc(Cl)ccc2Cl)o1)c1nc2ccccc2s1 | 84.8% | 104% | 102% | 98.1% | 83.3% | 96.6% | 102% | 106%
C[C@H](C(=O)N(CCc1ccc(Cl)c(Cl)c1)Cc1cncs1)[C@@H]1CC[C@H](C[C@H](C)n2cc(CN3CCC(c4ccc(Cl)cc4)CC3)nn2)O1 | 86.6% | 95.1% | 98.3% | 97.5% | 85.8% | 92.5% | 112% | 105%
CCc1n(Cc2ccc3ccccc3n2)cc[n+]1Cc1ccc2ccccc2n1 | -3.68% (active) | 13.4% | 14% | 38.5% | 13.5% | 35% | 27.3% | 12.2%
CCCCNc1cc(-c2cn[nH]c2-c2cc(C)cc(OC)c2)nc(-c2cccnc2)n1 | 49.7% | 85.3% | 92.1% | 107% | 88.1% | 91.7% | 106% | 93.9%
COc1cnc2c(c1)C(=O)c1c-2n(CCCCl)c(=O)c2ccncc12 | 28.9% | 56.8% | 79.2% | 36.3% | 17.9% | 40.4% | 75.6% | 67.8%
Cc1ccc(-c2nc(/C=C3/C(=O)Nc4ccc(F)cc43)c3ccccn23)cc1 | 100% | 111% | 86.7% | 44.3% | 35.5% | 55% | 95% | 81.7%
COc1ccc2[nH]cc(-c3nc(-c4c[nH]c5c(Cl)nccc45)cs3)c2c1 | 24.5% | 51.3% | 51.8% | 1.95% (active) | 54.7% | 36.4% | 68.6% | 33.3%
O=C(Nc1ccccc1[N+](=O)[O-])c1ccc(Cl)c(Cl)c1 | 54.9% | 85.6% | 102% | 97.9% | 52% | 95% | 110% | 96.8%
COc1ccc(C[n+]2c3ccccc3n3c4ccc(N)cc4ccc32)c(OC)c1OC | 5.52% (active) | 5.31% (active) | 53.9% | 82.1% | 31.9% | 71.9% | 67.9% | 19.9%
Cn1c2c(c3ccc(Cl)c(Cl)c31)C(C#N)C(C)(C)NC2=O (stereo not given) | 74.2% | 88.1% | 80.9% | 67.5% | 95.3% | 76.9% | 91.8% | 91.9%
O=C(Nc1ccccc1O)c1ccc(CNC(=O)c2ccsc2Nc2ccnc(C(F)(F)F)c2)cc1 | 25% | 51.7% | 14.9% | 19.1% | 24.5% | 15.9% | 44.5% | 30%
CCOC(=O)C(Cc1ccc(OC)cc1)C(=O)OCC | 20.7% | -9.62% (active) | 14.7% | 35.1% | 17.1% | 17.8% | 55.5% | 7.78% (active)
COC(=O)/C=C1/SC(=Nc2ccc([N+](=O)[O-])cc2)N(CCc2c[nH]c3ccc(O)cc23)C1=O | 53.9% | 25.7% | 43.1% | 85.5% | 30.6% | 14.6% | 20.9% | 41.7%
O=C(Nc1cc(Cl)ccc1O)c1cccc(Nc2ccnc(C(F)(F)F)c2)c1 | 10.8% | 34.9% | 31.2% | 62.9% | 26% | 26.1% | 25.5% | 36.5%
COC(=O)CC[C@@H]1O[C@@H](c2ccc(F)cc2)[C@@H](O)[C@H]1O | 104% | 105% | 98.4% | 101% | 96% | 89.3% | 99.6% | 99.7%
Cc1ccc(NC(=O)Cn2c(Br)nc3c2c(=O)n(C)c(=O)n3C)cc1 | -10.5% (active) | 0.261% (active) | 54.2% | 30% | 13.2% | -21.5% (active) | 83.7% | 63.8%
Nc1nc2c(c3ncccc13)C(c1cccc(Cl)c1)Cc1ncccc1-2 (stereo not given) | 30.1% | 38.7% | -57.9% (active) | 23.1% | 17.2% | 24.4% | 34.4% | 19.4%
Cn1cc(-c2csc(-c3c[nH]c4ccc(F)cc34)n2)c2ccnc(Cl)c21 | 24.3% | 78.2% | 88.2% | 41.5% | 59.5% | 61.2% | 70.8% | 55.1%
COc1ccc(/C(C)=C(/c2ccc(OCCCN(C)C)cc2)c2ccc(OC(=O)c3ccccc3)cc2)cc1 | 49.7% | 87% | 85% | 88.8% | 31% | 48.6% | 88.3% | 75.2%
COc1cc(OC)c(C(=O)C(CN(C)C)CN(C)C)cc1OC | -17.6% (active) | 74.5% | 80.9% | -83.3% (active) | 10.6% | -65.6% (active) | 110% | 111%
Cc1cccc(Oc2ccc(Nc3ncnc4ccc(NC(=O)CN5CCN(C)CC5)cc34)cc2Cl)c1 | 7.58% (active) | 70.3% | -67.8% (active) | 3.68% (active) | 7.21% (active) | 12.3% | 19.3% | 30.7%
CCOC(=O)c1c(C)nc2c(c1N)/C(=C/c1ccc(OC)cc1)C(=O)N2Cc1ccccc1 | 40.7% | 63.6% | 63.4% | 55.6% | 22.8% | 36.8% | 62.8% | 33.6%
